{
  "source": "PubChem BioAssay (NCATS)",
  "key": {"[1]": {"test": "Confirmation and Secondary Assay for Modulators of Hemoglobin Beta Chain Splicing at IVS2 654 locus (AID 910);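 further: HeLa cells stably carrying EGFP split by mutant beta-globin IVS2-654 intron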", "settings": "HeLa EGFP-654 splicing reporter, GFP fluorescence, 48 h; series mostly up to 38.3 µM", "outline": "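HeLa cells stably expressing EGFP interrupted by β-globin IVS2-654 intron, seeded overnight in Opti-MEM/2% FCS, then treated 2 days at 37 °C. Restored splicing read as total peak GFP intensity per well by laser scanning cytometry (488 nm excitation, 500–520 nm emission); 500 nM antisense PNA as control.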"}, "[2]": {"system": "CP237", "test": "qHTS profiling for inhibitors of Plasmodium falciparum proliferation (AID 504749); further: nearly all actives have a fitted effect of over 60% in size; further: potency means the concentration at half of the fitted maximal effect", "settings": "P. falciparum in erythrocytes, SYBR Green DNA, 72 h; series mostly up to 28.7 µM", "outline": "(§1)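 Each compound contacts P. falciparum-infected red blood cells for 72 h at 37 C; lysis buffer (Tris, EDTA, saponin, Triton X, SYBR Green I) is added and fluorescence measured next morning; values normalized to controls.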"}, "[3]": {"system": "CP268", "test": "qHTS profiling for inhibitors of Plasmodium falciparum proliferation (AID 504749)", "settings": "P. falciparum in erythrocytes, SYBR Green DNA, 72 h; series mostly up to 28.7 µM", "outline": "as §1"}, "[4]": {"system": "CP286", "test": "qHTS profiling for inhibitors of Plasmodium falciparum proliferation (AID 504749)", "settings": "P. falciparum in erythrocytes, SYBR Green DNA, 72 h; series mostly up to 28.7 µM", "outline": "as §1"}, "[5]": {"system": "CP297", "test": "qHTS profiling for inhibitors of Plasmodium falciparum proliferation (AID 504749)", "settings": "P. falciparum in erythrocytes, SYBR Green DNA, 72 h; series mostly up to 28.7 µM", "outline": "as §1"}, "[6]": {"system": "HB3", "test": "qHTS profiling for inhibitors of Plasmodium falciparum proliferation (AID 504749)", "settings": "P. falciparum in erythrocytes, SYBR Green DNA, 72 h; series mostly up to 28.7 µM", "outline": "as §1"}, "[7]": {"system": "PC15", "test": "qHTS profiling for inhibitors of Plasmodium falciparum proliferation (AID 504749)", "settings": "P. falciparum in erythrocytes, SYBR Green DNA, 72 h; series mostly up to 28.7 µM", "outline": "as §1"}, "[8]": {"system": "TAB113", "test": "qHTS profiling for inhibitors of Plasmodium falciparum proliferation (AID 504749)", "settings": "P. falciparum in erythrocytes, SYBR Green DNA, 72 h; series mostly up to 28.7 µM", "outline": "as §1"}, "[9]": {"target": "Ubiquitin carboxyl-terminal hydrolase 1 (Homo sapiens) (UniProt O94782)", "sequence (O94782 whole entry, looked up)": "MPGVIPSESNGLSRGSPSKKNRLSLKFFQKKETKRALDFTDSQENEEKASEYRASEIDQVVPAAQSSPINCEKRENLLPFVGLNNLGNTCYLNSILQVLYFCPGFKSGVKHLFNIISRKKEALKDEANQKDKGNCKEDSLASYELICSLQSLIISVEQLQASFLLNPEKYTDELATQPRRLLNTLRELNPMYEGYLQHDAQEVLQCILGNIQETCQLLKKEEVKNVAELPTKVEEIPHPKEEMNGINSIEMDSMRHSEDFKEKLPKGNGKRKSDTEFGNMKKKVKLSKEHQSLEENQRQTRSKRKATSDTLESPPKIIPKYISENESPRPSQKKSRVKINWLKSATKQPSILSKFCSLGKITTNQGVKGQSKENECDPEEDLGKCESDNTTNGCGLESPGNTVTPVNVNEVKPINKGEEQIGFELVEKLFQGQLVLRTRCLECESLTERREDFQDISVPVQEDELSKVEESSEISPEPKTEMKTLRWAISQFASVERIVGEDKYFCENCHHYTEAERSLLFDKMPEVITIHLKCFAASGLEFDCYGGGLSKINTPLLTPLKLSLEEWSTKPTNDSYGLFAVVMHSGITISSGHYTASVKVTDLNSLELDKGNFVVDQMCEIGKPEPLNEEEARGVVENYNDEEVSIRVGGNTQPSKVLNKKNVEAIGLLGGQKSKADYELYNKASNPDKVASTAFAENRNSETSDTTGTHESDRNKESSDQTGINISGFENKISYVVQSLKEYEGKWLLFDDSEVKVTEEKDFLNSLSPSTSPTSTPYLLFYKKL", "test": "Inhibitors of USP1/UAF1: Pilot qHTS (AID 504865)", "settings": "purified USP1/UAF1, Ub-rhodamine cleavage fluorescence; series mostly up to 114 µM", "outline": "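In 50mM HEPES pH 7.8 containing 0.5mM EDTA, 1mM TCEP, 0.1 mg/ml BSA and 0.01% Tween-20, 1nM USP1/UAF1 is exposed to compound for 15 min, then Ub-Rho (150nM final) is added and fluorescence is read over time.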"}, "[10]": {"system": "TAB109", "test": "qHTS profiling for inhibitors of Plasmodium falciparum proliferation (AID 504749)", "settings": "P. falciparum in erythrocytes, SYBR Green DNA, 72 h; series mostly up to 28.7 µM", "outline": "as §1"}},
  "note": "Results filed as inconclusive are left out. Entries that show only a call come without a potency. Calls of active or inactive are those of the source. The call rests on the fitted dose curve; in most records, active means well fitted curve in the direction sought with a large enough effect; inconclusive means small, poorly fitted or top-dose-only effect, or another doubt; inactive means no such curve, though single readings can be large; an effect the other way counts as inactive or inconclusive.",
  "data": [
    {"smiles": "Nc1nc(Cl)nc2c1ncn2[C@@H]1O[C@@H](CO)[C@@H](O)[C@H]1O", "values": [
      {"measurement": "outcome", "setting": "[1]", "result": "inactive"}
    ]},
    {"smiles": "CO/N=C(\\C(=O)N[C@@H]1C(=O)N2C(C(=O)[O-])=C(C[N+]3(C)CCCC3)CS[C@@H]12)c1csc(N)n1", "values": [
      {"measurement": "Potency", "setting": "[2]", "result": "inactive"},
      {"measurement": "Potency", "setting": "[3]", "result": "inactive"},
      {"measurement": "Potency", "setting": "[4]", "result": "inactive"},
      {"measurement": "Potency", "setting": "[5]", "result": "inactive"},
      {"measurement": "Potency", "setting": "[6]", "result": "inactive"},
      {"measurement": "Potency", "setting": "[7]", "result": "inactive"},
      {"measurement": "Potency", "setting": "[8]", "result": "inactive"}
    ]},
    {"smiles": "C[C@H]1C[C@@H]2[C@H]3CCC4=CC(=O)C=C[C@@]4(C)[C@@]3(Cl)[C@@H](O)C[C@]2(C)[C@]1(OC(=O)c1ccco1)C(=O)CCl", "values": [
      {"measurement": "Potency", "setting": "[9]", "result": "inactive"},
      {"measurement": "Potency", "setting": "[10]", "result": "3.55 µM (active)"}
    ]},
    {"smiles": "C[C@@H]1C[C@H]2[C@H]3C[C@@H](F)C4=CC(=O)C=C[C@]4(C)[C@@]3(Cl)[C@@H](O)C[C@@]2(C)[C@@H]1C(=O)COC(=O)C(C)(C)C", "values": [
      {"measurement": "Potency", "setting": "[5]", "result": "inactive"}
    ]}
  ]
}
